Bioassay records deposited in PubChem by National Center for Advancing Translational Sciences (NCATS).
A selection: hits, their analogues and other compounds. The true share with any hit is near 13%.
Shiga inhibitor: inhibitors of Shiga toxin in Vero cells; Vero cells, Shiga toxin protein synthesis inhibition reporter; inhibition, % at 38.7 µM; 290,000 compounds, 9.2% hits; AID 2315; in the data active means inhibition mostly above about 28%, no sharp cut-off; inactive means mostly below about 43%; further: 0% is about no effect
Cycloheximide cs: affects cycloheximide protein synthesis inhibition readout, counter-screen | cell reporter, cycloheximide protein synthesis inhibition counterscreen | max response, % | 300,000 compounds, 12% hits; in the data active means max response mostly above about 13%, no sharp cut-off; inactive means mostly below about 14%; further: read at 38.3 µM for the half of the compounds with a filed dose; 0% is about no effect
HCV inhibitor: inhibitors of hepatitis C virus infection; Huh7.5.1 HCVcc-Cre infection, luciferase reporter, 44 h; Potency, µM (top dose mostly 41.8 µM), without a hit: top-dose activity change, negative = inhibition, actives largely listed as inhibitors; 340,000 compounds, 3.4% hits; AID 651820; active means well fitted inhibition curve with a large enough effect; inconclusive means small, poorly fitted or top-dose-only effect, or another doubt; inactive means no such curve, though single readings can be large or run the other way; further: potency means the concentration at half of the fitted maximal effect; on the % scale 0 is the no-effect control and ±100 the full control effect
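Cells (1,000/well) were plated 4 h before compound, then infected with HCVcc-Cre virus (~0.5 moi). After 44 h further culture, infection was read as luciferase luminescence following a 15 min substrate incubation at room temperature.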
Lassa entry inh: blocks Lassa virus binding to or entry into cells. Lassa virus pseudotype entry inhibition, cell reporter. Potency, µM (titrated, usually from 37.9 µM), for the others: at the top dose activity change, negative = inhibition, most hits filed as inhibitors. 300,000 compounds, 1.2% hits. AID 540256; calls by dose curve; tested in HEK293 cells; further: potency means the concentration at half of the fitted maximal effect; on the % scale 0 is the no-effect control and ±100 the full control effect; nearly all actives have a fitted effect of over 50% in size
FMDV antiviral: blocks foot and mouth disease virus; Potency, µM (titrated, usually from 57.9 µM), for the others: at the top dose activity change, negative = inhibition, actives largely listed as inhibitors; 410,000 compounds, 1.2% hits; AID 1159524; FMDV antiviral cell-based qHTS; calls by dose curve; tested in HEK293T cells; further: read-out not given here; potency means the concentration at half of the fitted maximal effect; on the % scale 0 is the no-effect control and ±100 the full control effect; nearly all actives have a fitted effect of over 45% in size
MARV entry inh: blocks Marburg virus binding to or entry into cells; Marburg virus pseudotyped entry inhibition, cell reporter; Potency, µM (top dose mostly 37.8 µM), inactives show top-dose activity change, negative = inhibition, most hits filed as inhibitors; AID 540276; 300,000 compounds, 1.8% hits; calls by dose curve; tested in HEK293 cells; further: potency means the concentration at half of the fitted maximal effect; on the % scale 0 is the no-effect control and ±100 the full control effect
* hit, by the source's call; ? = inconclusive; / = not tested or not shown; [ ] = remark or other dose.

SMILES	Shiga inhibitor	Cycloheximide cs	HCV inhibitor	Lassa entry inh	FMDV antiviral	MARV entry inh
CS(=O)(=O)N(CC(=O)Nc1ccccc1C(=O)NCCc1ccccc1)c1ccc2c(c1)OCCO2	80	35*	9%	-3%	39%	-3%
O=C(N/N=C/C(Br)=C/c1ccccc1)NC1CCCCC1	97*	50*	-12%	-16%[46.1 µM]	29%	-23%[46.1 µM]
O=C(/C=C/c1cccnc1)c1ccc(F)c(F)c1	16	-3	1%	12%[46.1 µM]	0%	7.1µM*
O=c1n(-c2ccc(Br)cc2)cnn1-c1ncccc1[N+](=O)[O-]	91*	31*	1%	?	44%	?
O=C(c1cc(COc2ccc(F)cc2Cl)on1)N1CCCCCCC1	40*	32*	-3%	/	3%	/
CCCCOc1ccc(CNC(=O)C2COc3ccc(OC)cc3C2)cc1 (configuration not stated)	/	/	/	-23%[46.1 µM]	-10%	/
Cc1n[nH]c(C)c1S(=O)(=O)N(CC(=O)Nc1ccc2c(c1)OCCO2)c1ccc(C(C)C)cc1	10	26*	?	/	?	8%
Cc1cc(C)n(-c2nnc3c4ccccc4n(C)c3n2)n1	113*	44*	-20%	0%[46.1 µM]	-4%	27%[46.1 µM]
COc1ccc(CN2CCCC(C(=O)c3ccc(Cl)cc3)C2)cc1Cn1cccn1 (configuration not stated)	-5	7	10µM*	10µM*	-14%	2.8µM*
CN1CCN(c2nc3c(c(=O)n(C)c(=O)n3C)n2Cc2cccc3ccccc23)CC1	-15	4	5%	-10%	-10%	0%
CCCCCc1cc(O)c2c3c(c(=O)oc2c1)CN(C)CC3	-17	1	10µM*	/	10%	/
CCCCN(CCCC)CCNC(=O)Cn1nc(C)n2c(cc3sccc32)c1=O	/	/	/	/	-6%	-3%[46.1 µM]
Cc1cccc(OC(C)C(=O)N2CCCc3ccccc32)c1 (configuration not stated)	-5	-1	2%	?	2%	-19%
CCCCN(C=O)c1c(CC)nc2ccc(C(=O)N3CCN(C(C)=O)CC3)cn12	/	/	/	/	1%	/
COc1ccccc1N(CC(=O)Nc1ccc2c(c1)OCCO2)S(=O)(=O)c1ccc(C)cc1	47*	32*	?	?	26%	?
O=C(c1ccc(Cl)cc1)C1CCCN(Cc2ccc3nonc3c2)C1 (configuration not stated)	21	1	22µM*	/	4%	/
COc1ccc(-c2nc3scc(CCNS(=O)(=O)c4ccc(C)cc4)n3n2)cc1	/	/	/	-6%[46.1 µM]	17%	/
Cc1ccc2nc(-c3ccc(CN4CCC(n5c(=O)[nH]c6ccccc65)CC4)cc3)c(-c3ccccc3)nc2c1	/	/	/	/	-4%	/
Cc1ccc2nc(NC(=O)C3=NN(c4ccccc4)C(=O)CC3)sc2c1	31	8	2%	/	14%	3%
COC(=O)C1(CC2CC(c3cccc(Br)c3)=NO2)CCN(C(=O)OC(C)(C)C)CC1 (configuration not stated)	-8	-7	-9%	/	-23%	/
CC(/C=N/NC(=O)NC1CCCCC1)=C\c1ccccc1	46*	28*	15%	/	39%	?
COc1cccc(C(=O)/C=C/Nc2ccc(S(=O)(=O)Nc3cc(OC)nc(OC)n3)cc2)c1	69*	34*	6%	10%	13%	-1%[46.1 µM]
COc1ccc(-c2csc(NC(=O)C3=NN(c4ccccc4)C(=O)CC3)n2)cc1	50	23*	7.1µM*	?	20µM*	?
Cc1ccc(C(=O)N/N=C\c2ccncc2)s1	53*	40*	-3%	15%[46.1 µM]	17%	7%[46.1 µM]
COc1cc2nc(CN3C(=O)c4ccccc4C3=O)oc(=O)c2cc1OC	-5	-2	6%	2%	-17%	0%
SMILES	Shiga inhibitor	Cycloheximide cs	HCV inhibitor	Lassa entry inh	FMDV antiviral	MARV entry inh
COc1ccc2nc(SCC(=O)/C(C#N)=C(\C)N)[nH]c2c1	97*	47*	2%	?	-7%	?
Cc1ccc(NC(=O)Nc2cccc(C)n2)c(C)c1	20	36	6%	/	20%	/
CCN(c1ccccc1)S(=O)(=O)c1ccc(OC)c(NC(=O)C2=NN(c3ccccc3)C(=O)CC2)c1	/	/	?	0.32µM*	-4%	?
Cc1ccc(SCc2nn(C)c(Cl)c2C=O)cc1	57*	42*	-17%	0%	55%	3%[46.1 µM]
CO/C([O-])=N/c1c[n+](-c2ccc(C)cc2)no1	43*	22*	2%	28%	8%	0%
O=S(=O)(NCC(O)c1ccccc1)c1cc(Cl)sc1Cl (configuration not stated)	25*	10	17%	-3%[46.1 µM]	28%	-5%[46.1 µM]
Cc1ccnc(NC(=O)COc2ccccc2[N+](=O)[O-])c1	140*	40*	/	/	/	/
CN1CCN(CCC(=O)N2c3ccccc3Sc3ccc(Cl)cc32)CC1	-4	-1	?	-23%	-16%	?
CC(NC(=O)C1CCN(C(=O)N2CCOc3ccccc32)CC1)c1ccccc1 (configuration not stated)	/	/	/	1%[46.1 µM]	-5%	/
O=C(CSc1nc2ccccc2[nH]1)NCCCn1ccnc1	-5	-5	4%	-8%	12%	18%
COc1ccc(N2C(=O)C3C(C2=O)C(C(=O)c2ccc(Cl)cc2)N2CCCC32)cc1 (configuration not stated)	90*	34*	5%	8%	?	?
O=C(NC1CCN(C(=O)Nc2cccc(F)c2)CC1)c1ccco1	-3	-4	12%	2%[46.1 µM]	-5%	?
O=C(Nc1nc(-c2cc(F)ccc2F)cs1)C1=NN(c2ccccc2)C(=O)CC1	-20	4	3%	?	-31%	-1%
O=C(N/N=C\c1cccnc1)c1ccc(Br)s1	60	34*	?	1%	48%	3%
O=C(O)/C=C/c1cccnc1	13	-2	1%	/	-15%	/
COc1ccc(CN2CCC(C(=O)c3ccc(Cl)cc3)CC2)cc1	/	-3	11µM*	/	-17%	/
O=C(c1cc2nc(-c3ccco3)cc(C(F)(F)F)n2n1)N1CCCc2ccccc21	52	7	5%	3%	?	5%
Clc1nc(CN2CCCCC2)nc2sc3c(c12)CCCC3	30	31	-17%	/	-8%	/
Cc1cccc(C(=O)Nc2cccnc2Cl)c1	16	12*	2%	12%[46.1 µM]	28%	?
